# Data as given in the supplement of paper PMC8728848.
# Many of the other results were omitted from the sample, so the strongest signals are more common in it than they were.
# B1: Tectonin 2 (Laccaria bicolor) (protein)
# chain: MPWKGISGSLSRISAGSVTNVWGVNAANNIYRYTGDDAKPWVQIPGALTDIGAAADGTVWGVNAAGNIYRYVWDSNHWTQIKGALKRISAGSRTNVWGVNAGGAIYRYTGDDANPWVQIPGVLSDIGAGADGTVWGVNAAGEIYRYTGDQGDPNHWVKIPGALSAISAGIKTNVWGVNSANNIYTSTGDDKNPWLGIGGSLVDIGAGTDGVVWGVNAGGGIYRWIRD
# How the values were obtained:
# Assay in all cases: glycan array binding signal (z-score within array); higher = stronger binding
# Settings in all cases: glycan notation: IUPAC condensed, linker removed
# [1] = biological target: Fuc(a1-2)Gal(b1-3)GlcNAc(b1-2)Man(a1-3)[Fuc(a1-2)Gal(b1-3)GlcNAc(b1-2)Man(a1-6)]Man(b1-4)GlcNAc(b1-4)[Fuc(a1-6)]GlcNAc
# Procedure, shortened: (§1)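 Columns mapping to the same glycan were averaged after glycan names were converted to IUPAC-condensed notation. The data come from 3228 arrays in the Consortium for Functional Glycomics database, limited to those with an available protein sequence. Binding is reported as a within-array Z-score averaged across arrays of one protein sequence and across linkers.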
# Fuc(a1-2)Gal(b1-4)Glc6S = biological target: Fuc(a1-2)Gal(b1-4)Glc6S
# Procedure, shortened: as §1
# [2] = biological target: Fuc(a1-2)[Gal(a1-3)]Gal(b1-4)GlcNAc(b1-2)Man(a1-3)[Fuc(a1-2)[Gal(a1-3)]Gal(b1-4)GlcNAc(b1-2)Man(a1-6)]Man(b1-4)GlcNAc(b1-4)GlcNAc
# Procedure, shortened: as §1
# [3] = biological target: Fuc(a1-2)[GalNAc(a1-3)]Gal(b1-4)GlcNAc(b1-2)Man(a1-3)[Fuc(a1-2)[GalNAc(a1-3)]Gal(b1-4)GlcNAc(b1-2)Man(a1-6)]Man(b1-4)GlcNAc(b1-4)GlcNAc
# Procedure, shortened: as §1
# [4] = biological target: Fuc(a1-2)[GalNAc(a1-3)]Gal(b1-4)[Fuc(a1-3)]GlcNAc
# Procedure, shortened: as §1
# [5] = biological target: Fuc(a1-3)[Gal(b1-4)]GlcNAc(b1-4)Gal(b1-4)[Fuc(a1-3)]GlcNAc(b1-4)Gal(b1-4)[Fuc(a1-3)]GlcNAc
# Procedure, shortened: as §1
# [6] = biological target: Fuc(a1-3)[Gal3S(b1-4)]GlcNAc6S
# Procedure, shortened: as §1
# [7] = biological target: Gal(a1-3)Gal(b1-3)[Fuc(a1-4)]GlcNAc(b1-2)Man(a1-3)[Gal(a1-3)Gal(b1-3)[Fuc(a1-4)]GlcNAc(b1-2)Man(a1-6)]Man(b1-4)GlcNAc(b1-4)GlcNAc
# Procedure, shortened: as §1
# Gal(b1-3)GalNAc = biological target: Gal(b1-3)GalNAc
# Procedure, shortened: as §1
# [8] = biological target: Gal(b1-3)GalNAc(a1-3)[Fuc(a1-2)]Gal(b1-4)Glc
# Procedure, shortened: as §1
# [9] = biological target: Gal(b1-3)GalNAc(b1-4)Gal(b1-4)Glc
# Procedure, shortened: as §1
# [10] = biological target: Gal(b1-3)GlcNAc(b1-2)Man(a1-3)[Gal(b1-3)GlcNAc(b1-2)Man(a1-6)]Man(b1-4)GlcNAc(b1-4)GlcNAc
# Procedure, shortened: as §1
# [11] = biological target: Gal(b1-3)[Fuc(a1-4)]GlcNAc
# Procedure, shortened: as §1
# [12] = biological target: Gal(b1-4)GlcNAc(b1-2)Man(a1-3)Man(b1-4)GlcNAc(b1-4)GlcNAc
# Procedure, shortened: as §1
# [13] = biological target: Gal(b1-4)GlcNAc(b1-2)[Gal(b1-4)GlcNAc(b1-4)]Man(a1-3)[Gal(b1-4)GlcNAc(b1-2)[Gal(b1-4)GlcNAc(b1-6)]Man(a1-6)]Man(b1-4)GlcNAc(b1-4)GlcNAc
# Procedure, shortened: as §1
# [14] = biological target: Gal(b1-4)GlcNAc(b1-2)[Gal(b1-4)GlcNAc(b1-4)]Man(a1-3)[GlcNAc(b1-4)][Gal(b1-4)GlcNAc(b1-2)Man(a1-6)]Man(b1-4)GlcNAc(b1-4)GlcNAc
# Procedure, shortened: as §1
# [15] = biological target: Gal(b1-4)GlcNAc(b1-3)Gal(b1-4)[Fuc(a1-3)GlcNAc(b1-6)]Gal(b1-4)Glc
# Procedure, shortened: as §1
# Gal6S(b1-4)GlcNAc6S = biological target: Gal6S(b1-4)GlcNAc6S
# Procedure, shortened: as §1
# Glc(a1-6)Glc(a1-6)Glc = biological target: Glc(a1-6)Glc(a1-6)Glc
# Procedure, shortened: as §1
# Glc(b1-4)Glc = biological target: Glc(b1-4)Glc
# Procedure, shortened: as §1
# GlcA(b1-3)GlcNAc = biological target: GlcA(b1-3)GlcNAc
# Procedure, shortened: as §1
# [16] = biological target: GlcNAc(a1-4)Gal(b1-4)GlcNAc(b1-3)Gal(b1-4)GlcNAc
# Procedure, shortened: as §1
# [17] = biological target: GlcNAc(a1-4)Gal(b1-4)GlcNAc(b1-3)Gal(b1-4)[Fuc(a1-3)]GlcNAc(b1-3)Gal(b1-4)[Fuc(a1-3)]GlcNAc
# Procedure, shortened: as §1
# [18] = biological target: GlcNAc(b1-2)Man(a1-3)[GlcNAc(b1-2)Man(a1-6)]Man(b1-4)GlcNAc(b1-4)[Fuc(a1-6)]GlcNAc
# Procedure, shortened: as §1
# [19] = biological target: GlcNAc(b1-2)[GlcNAc(b1-4)]Man(a1-3)[GlcNAc(b1-4)][GlcNAc(b1-2)Man(a1-6)]Man(b1-4)GlcNAc(b1-4)GlcNAc
# Procedure, shortened: as §1
# GlcNAc(b1-3)Man = biological target: GlcNAc(b1-3)Man
# Procedure, shortened: as §1
# [20] = biological target: GlcNAc(b1-3)[GlcNAc(b1-6)]GalNAc
# Procedure, shortened: as §1
# Man(a1-3)[Man(a1-6)]Man = biological target: Man(a1-3)[Man(a1-6)]Man
# Procedure, shortened: as §1
# Man(a1-6)Man = biological target: Man(a1-6)Man
# Procedure, shortened: as §1
# [21] = biological target: Neu5Ac(a2-3)Gal(b1-3)GalNAc(b1-3)Gal(a1-4)Gal(b1-4)Glc
# Procedure, shortened: as §1
# [22] = biological target: Neu5Ac(a2-3)Gal(b1-3)GalNAc(b1-4)[Neu5Ac(a2-3)]Gal(b1-4)Glc
# Procedure, shortened: as §1
# [23] = biological target: Neu5Ac(a2-3)Gal(b1-4)GlcNAc(b1-3)Gal(b1-4)[Fuc(a1-3)]GlcNAc
# Procedure, shortened: as §1
# [24] = biological target: Neu5Ac(a2-3)Gal(b1-4)[Fuc(a1-3)]GlcNAc(b1-3)GalNAc
# Procedure, shortened: as §1
# [25] = biological target: Neu5Ac(a2-6)Gal(b1-4)GlcNAc(b1-3)GalNAc
# Procedure, shortened: as §1
# Neu5Ac(a2-6)GalNAc = biological target: Neu5Ac(a2-6)GalNAc
# Procedure, shortened: as §1
# Neu5Ac(a2-8)Neu5Ac = biological target: Neu5Ac(a2-8)Neu5Ac
# Procedure, shortened: as §1
# [26] = biological target: Neu5Ac(a2-8)Neu5Ac(a2-8)Neu5Ac(a2-3)[GalNAc(b1-4)]Gal(b1-4)Glc
# Procedure, shortened: as §1
# [27] = biological target: Neu5Ac(a2-8)Neu5Ac(a2-8)Neu5Ac(a2-8)Neu5Ac(a2-3)[GalNAc(b1-4)]Gal(b1-4)Glc
# Procedure, shortened: as §1
# [28] = biological target: Neu5Ac9Ac(a2-6)Gal(b1-4)GlcNAc
# Procedure, shortened: as §1
binder,measurement,setting,value
B1,glycan array binding signal (z-score),[1],-0.069
same,glycan array binding signal (z-score),Fuc(a1-2)Gal(b1-4)Glc6S,-0.349
same,glycan array binding signal (z-score),[2],9.62
same,glycan array binding signal (z-score),[3],-0.16
same,glycan array binding signal (z-score),[4],-0.145
same,glycan array binding signal (z-score),[5],-0.16
same,glycan array binding signal (z-score),[6],0.299
same,glycan array binding signal (z-score),[7],-0.008
same,glycan array binding signal (z-score),Gal(b1-3)GalNAc,-0.212
same,glycan array binding signal (z-score),[8],-0.46
same,glycan array binding signal (z-score),[9],-0.123
same,glycan array binding signal (z-score),[10],0.354
same,glycan array binding signal (z-score),[11],-0.348
same,glycan array binding signal (z-score),[12],-0.226
same,glycan array binding signal (z-score),[13],-0.038
same,glycan array binding signal (z-score),[14],0.732
same,glycan array binding signal (z-score),[15],-0.568
same,glycan array binding signal (z-score),Gal6S(b1-4)GlcNAc6S,2.71
same,glycan array binding signal (z-score),Glc(a1-6)Glc(a1-6)Glc,-0.136
same,glycan array binding signal (z-score),Glc(b1-4)Glc,-0.277
same,glycan array binding signal (z-score),GlcA(b1-3)GlcNAc,4.49
same,glycan array binding signal (z-score),[16],-0.238
same,glycan array binding signal (z-score),[17],2.15
same,glycan array binding signal (z-score),[18],0.258
same,glycan array binding signal (z-score),[19],-0.327
same,glycan array binding signal (z-score),GlcNAc(b1-3)Man,-0.371
same,glycan array binding signal (z-score),[20],-0.21
same,glycan array binding signal (z-score),Man(a1-3)[Man(a1-6)]Man,-0.426
same,glycan array binding signal (z-score),Man(a1-6)Man,-0.438
same,glycan array binding signal (z-score),[21],0.073
same,glycan array binding signal (z-score),[22],2.34
same,glycan array binding signal (z-score),[23],2.47
same,glycan array binding signal (z-score),[24],2.62
same,glycan array binding signal (z-score),[25],1.14
same,glycan array binding signal (z-score),Neu5Ac(a2-6)GalNAc,-0.325
same,glycan array binding signal (z-score),Neu5Ac(a2-8)Neu5Ac,-0.07
same,glycan array binding signal (z-score),[26],-0.445
same,glycan array binding signal (z-score),[27],2.33
same,glycan array binding signal (z-score),[28],0.77
